Most compounds without a hit are left out; they make up all but 2.9% or so of the library.
PAFAH1B3 inh: PAFAH1B3 enzyme inhibitors, primary screen, biochemical, fluorescence polarization, human | recombinant PAFAH1B3, FP-rhodamine probe | inhibition, % at 3.39 µM | actives 0.28% (n = 340,000) | AID 492972, 2010;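 active = inhibition above the screen-wide average of all tested compounds plus 3 SD, cut at about 25% in these data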
Target sequence (Q15102 whole entry, looked up): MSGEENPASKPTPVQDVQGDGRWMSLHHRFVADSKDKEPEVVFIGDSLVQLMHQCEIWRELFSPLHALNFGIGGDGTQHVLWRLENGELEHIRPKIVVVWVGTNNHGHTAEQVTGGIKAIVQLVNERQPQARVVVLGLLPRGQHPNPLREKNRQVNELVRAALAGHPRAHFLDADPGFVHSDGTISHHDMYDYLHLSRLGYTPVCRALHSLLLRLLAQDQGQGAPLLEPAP
EBNA-1 inhibitor: EBNA-1 DNA-binding inhibitors, primary screen, biochemical, fluorescence polarization. actives 0.34% (n = 300,000). AID 1950, 2009. inhibition, % at 14.8 µM; in the data active = inhibition above about 28%
PAFAH1B2 inh: PAFAH1B2 enzyme inhibitors, primary screen, biochemical, fluorescence polarization, human | Platelet-activating factor acetylhydrolase IB subunit alpha2 (Homo sapiens), P68402 | recombinant PAFAH1B2, FP-rhodamine activity probe | inhibition, % at 3.39 µM | actives 1.2% (n = 340,000) | AID 492953, 2010;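 active = inhibition above the mean of all tested compounds plus 3 SD, cut at about 24% in these data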
Target sequence (P68402 whole entry, looked up): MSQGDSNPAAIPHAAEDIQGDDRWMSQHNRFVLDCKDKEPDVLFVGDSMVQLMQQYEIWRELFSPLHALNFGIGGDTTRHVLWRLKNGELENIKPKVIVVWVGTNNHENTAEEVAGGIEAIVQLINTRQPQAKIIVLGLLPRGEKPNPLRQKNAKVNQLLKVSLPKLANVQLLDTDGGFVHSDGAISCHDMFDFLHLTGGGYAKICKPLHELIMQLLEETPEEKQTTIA
PAFAH2 inh: PAFAH2 enzyme inhibitors, primary screen, biochemical, fluorescence polarization, human | Platelet-activating factor acetylhydrolase 2, cytoplasmic (Homo sapiens), Q99487 | actives 0.99% (n = 340,000) | inhibition, % at 3.39 µM | recombinant PAFAH2, FP-rhodamine activity probe;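 active = inhibition above the mean over all tested compounds plus 3 SD, cut at about 30% in these data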;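 also: inhibitors block probe labeling of enzyme so polarization drops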
pPAFAH FP inh: pPAFAH enzyme inhibitors, primary screen, biochemical, fluorescence polarization, human. Platelet-activating factor acetylhydrolase (Homo sapiens), Q13093. recombinant pPAFAH, FP-rhodamine probe fluorescence polarization. inhibition, % at 3.39 µM. actives 1.5% (n = 330,000). AID 463082, 2010;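 active = inhibition above the mean inhibition across the screen plus 3 SD, cut at about 25% in these data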;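 also: inhibitors block binding of the rhodamine activity-based probe so polarization drops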
ZTA DNA inh: counter-screen for EBNA-1 inhibitors: inhibitors of Epstein-Barr virus ZTA; ZTA-DNA binding, fluorescence polarization; inhibition, % at 11 µM; actives 0.15% (n = 320,000); AID 2234; in the data active = inhibition above about 33%
Hits are given with their value.

How did CC1(CCC(=O)N2CCCC(Nc3ccc(F)cc3)C2)CC1 (configuration not stated) do in these assays?
PAFAH1B3 inh: inactive; EBNA-1 inhibitor: inactive; PAFAH1B2 inh: 29; PAFAH2 inh: inactive; pPAFAH FP inh: inactive; ZTA DNA inh: inactive

How did Cc1cc(-c2nnc(SCC(=O)Nc3nc(-c4ccccc4)cs3)o2)no1 do in these assays?
PAFAH1B3 inh: inactive; EBNA-1 inhibitor: inactive; PAFAH1B2 inh: inactive; PAFAH2 inh: inactive; pPAFAH FP inh: 30; ZTA DNA inh: inactive

What do the screens show for `CC1CCc2cc(F)ccc2N1S(=O)(=O)c1ccc(F)cc1` (configuration not stated)?
PAFAH1B3 inh: inactive; EBNA-1 inhibitor: inactive; PAFAH1B2 inh: inactive; PAFAH2 inh: inactive; pPAFAH FP inh: inactive; ZTA DNA inh: inactive

What do the screens show for `COc1ccc(-c2cccc(NS(=O)(=O)c3cc([N+](=O)[O-])c(C)c([N+](=O)[O-])c3)c2)nn1`?
PAFAH1B3 inh: inactive; EBNA-1 inhibitor: inactive; PAFAH1B2 inh: inactive; PAFAH2 inh: inactive; pPAFAH FP inh: inactive; ZTA DNA inh: inactive

What do the screens show for `CC1=C(/C=C/C(C)=C/C=C/C(C)=C\C(=O)O)C(C)(C)CCC1`?
PAFAH1B3 inh: inactive; EBNA-1 inhibitor: inactive; PAFAH1B2 inh: inactive; PAFAH2 inh: inactive; pPAFAH FP inh: 27.6; ZTA DNA inh: inactive

Results for CCCCn1c(N)c(N(CCC(C)C)C(=O)COC(=O)c2sccc2C)c(=O)[nH]c1=O ?
PAFAH1B3 inh: inactive; PAFAH1B2 inh: inactive; PAFAH2 inh: inactive; pPAFAH FP inh: inactive; ZTA DNA inh: inactive

What do the screens show for `CC(=O)c1cc(O)c2ccccc2c1O`?
PAFAH1B3 inh: inactive; EBNA-1 inhibitor: inactive; PAFAH1B2 inh: inactive; PAFAH2 inh: inactive; pPAFAH FP inh: 26.5; ZTA DNA inh: inactive

Results for S=c1[nH]nc(CSCCOc2ccc(Cl)cc2Cl)o1 ?
PAFAH1B3 inh: inactive; EBNA-1 inhibitor: inactive; PAFAH1B2 inh: 34; PAFAH2 inh: inactive; pPAFAH FP inh: inactive; ZTA DNA inh: inactive

Results for O=C(C[C@H]1C/C=C\C[C@H](NC(=O)OCC2c3ccccc3-c3ccccc32)C(=O)OC[C@@H]2CCCN2C1=O)NCCO ?
PAFAH1B3 inh: inactive; PAFAH1B2 inh: inactive; PAFAH2 inh: inactive; pPAFAH FP inh: inactive

How did c1ccc(CNC2CC3CCC2C3)cc1 (configuration not stated) do in these assays?
PAFAH1B3 inh: inactive; PAFAH1B2 inh: inactive; PAFAH2 inh: inactive

What do the screens show for `Cc1cccc(N=Cc2cc3c(cc2[N+](=O)[O-])OCO3)c1`?
PAFAH1B3 inh: inactive; EBNA-1 inhibitor: inactive; PAFAH1B2 inh: inactive; PAFAH2 inh: inactive; pPAFAH FP inh: 27.8; ZTA DNA inh: inactive

Results for Cc1ccc(NS(=O)(=O)c2ccc(C(=O)N3CCC3)cc2)cc1 ?
PAFAH1B3 inh: inactive; EBNA-1 inhibitor: inactive; PAFAH1B2 inh: inactive; PAFAH2 inh: inactive; pPAFAH FP inh: 27.5; ZTA DNA inh: inactive

How did NC(=O)c1ccc(NC(=O)COC(=O)CC2CC3CCC2C3)cc1 (configuration not stated) do in these assays?
PAFAH1B3 inh: inactive; PAFAH1B2 inh: inactive; PAFAH2 inh: inactive; pPAFAH FP inh: inactive

How did COc1ccc(OCCC(=O)OCC(=O)NCc2ccccc2)cc1 do in these assays?
PAFAH1B3 inh: inactive; EBNA-1 inhibitor: inactive; PAFAH1B2 inh: inactive; PAFAH2 inh: inactive; pPAFAH FP inh: inactive; ZTA DNA inh: inactive

Results for NNC(=O)c1ccc(COCC(F)(F)F)cc1 ?
PAFAH1B3 inh: inactive; EBNA-1 inhibitor: inactive; PAFAH1B2 inh: inactive; PAFAH2 inh: inactive; pPAFAH FP inh: inactive; ZTA DNA inh: inactive

Results for O=S(=O)(NCCC1=CCCCC1)c1cccc(S(=O)(=O)N2CCOCC2)c1 ?
PAFAH1B3 inh: inactive; EBNA-1 inhibitor: inactive; PAFAH1B2 inh: inactive; PAFAH2 inh: inactive; pPAFAH FP inh: 30.4; ZTA DNA inh: inactive

How did CN(C)c1ccc(N/C=C/C(=O)C(C)(C)C)cc1 do in these assays?
PAFAH1B3 inh: inactive; EBNA-1 inhibitor: active; PAFAH1B2 inh: inactive; PAFAH2 inh: inactive; pPAFAH FP inh: inactive; ZTA DNA inh: active

Source: PubChem BioAssay
